Reference: the supplement of paper PMC11417369
± gives the standard deviation of the averaged measurements. The full ranking holds about 25,000 sequences; the median of “ln(normalized median fluorescence intensity)” is about 7.9, and the highest 2% start at about 11. Shown is part of a subset that was picked to be rich in the highest values.

What follows are sequences tested on PfAP2-I AP2 domain 3 (GST-tagged) (assay: gcPBM binding intensity (ln(normalized median fluorescence intensity)); higher = stronger DNA binding).
How it was run: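 Binding intensity is the highest Masliner-normalised natural-log median intensity over replicate spots in either probe orientation. To obtain it, GST-tagged P. falciparum DNA-binding domains made in E. coli were incubated for 1 h on an Agilent 4 × 180k array of primer-extended double-stranded 36-bp intergenic genomic probes plus negative controls. Detection used Alexa488 anti-GST antibody with scanning at 488 nm.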
“CCATAACTCATATGCACACATAAATATTACATATAT [CACACA_site3821]” was tested, and the “gcPBM binding intensity (ln)” value was 8.87 ± 0.13.
“TATAAAAATGTGCACACACACACATATTTATATTTA [CACACA_site6826]” was tested, and the “gcPBM binding intensity (ln)” value was 9.365 ± 0.007.
In the case of “TTATAAAAAATTTTAGTGCATATATGATTTATATAT [GTGCAC_site9831]”, the “gcPBM binding intensity (ln)” value is reported as 10.1 ± 0.33.
For “TATTTGTATAAATAAAAATAATATATATCAAATAAC [CACACA_negctrl_site218]”, the “gcPBM binding intensity (ln)” value was 7.57 ± 0.55.
In the case of “TTTTTTTTGTATTAATGTACATATAACTTTTTTTTT [XGTACX_site7903]”, the “gcPBM binding intensity (ln)” value is reported as 7.7 ± 0.49.
For AATATTGTTCACAAGGTGCTTTTTATTCATACTAAT, the “gcPBM binding intensity (ln)” value was 8.86 ± 0.18.
In the case of “TTCATATTATAGTGCACACAAAAATATATATATGGT [CACACA_site2855]”, the “gcPBM binding intensity (ln)” value is reported as 11.3 ± 0.43.
For “TGATTATAAAAGTAGGTGCTACAAAAATTACACATT [GTGCAC_site9530]”, the “gcPBM binding intensity (ln)” value was 8.7 ± 0.45.
For “TATGTGCACCCATGTACATGCGGACATATGTTATAT [TGCATGCA_site383]”, the “gcPBM binding intensity (ln)” value was 11 ± 0.9.
With CATATAATTTTATGGGTGCATTTTTTTGTAAGACCA the “gcPBM binding intensity (ln)” value was 10.1 ± 0.58.
“TTTTTTAAAATATAAAATATGTACAAATATGTTGAA [GTGCAC_negctrl_site379]” was tested, and the “gcPBM binding intensity (ln)” value was 7.97 ± 0.3.
With “ATAAGTATAAGAATCAGTACACAGTTTCTACATACT [XGTACX_site5834]” the “gcPBM binding intensity (ln)” value was 7.56 ± 0.51.
TTTTTGTTATTATGTGTGCACATATATATATATATA was tested, and the “gcPBM binding intensity (ln)” value was 10.3 ± 0.31.
“AATGACATTCTTACACGTACAAAATAAAAAATAAAA [XGTACX_site6932]” was tested, and the “gcPBM binding intensity (ln)” value was 7.89 ± 0.59.
With “TTATTAAATTCATAAGTGCATTTATGATTAATTTTT [GTGCAC_site9749]” the “gcPBM binding intensity (ln)” value was 9.86.
With “TTATACCTATATTTAACACACATTTGATAAAGTGCC [CACACA_site6732]” the “gcPBM binding intensity (ln)” value was 7.76 ± 0.61.
For “TAATTAAAATTAAGAAGTACATTTTACTTTTAATGC [XGTACX_site5120]”, the “gcPBM binding intensity (ln)” value was 7.61 ± 0.63.
In the case of “TATTCTTCAATTTAAAGTACAAAAATTACTATACTT [XGTACX_site6599]”, the “gcPBM binding intensity (ln)” value is reported as 7.58 ± 0.28.
With “TTTTTTTCATAATATACACACAAAAAAAAAAAAAAA [CACACA_site3224]” the “gcPBM binding intensity (ln)” value was 8.12 ± 0.68.
CTTATAAGAATACTAGTGCACATAATTTAACGAAAA was tested, and the “gcPBM binding intensity (ln)” value was 11 ± 0.59.
With TATAATAACAATTTAGTGCATATAATAATATTTTAT the “gcPBM binding intensity (ln)” value was 10 ± 0.19.
In the case of “TTTAGATATATGGTAGTGCATAATAAAAATATAGCC [GTGCAC_site9449]”, the “gcPBM binding intensity (ln)” value is reported as 11.1 ± 0.67.
With “AAATAATTTATATGTAGTACATGTTGTAGATAATTT [XGTACX_site1031]” the “gcPBM binding intensity (ln)” value was 8.16 ± 0.28.
With AATTAATGGCTAAAGGTGCACAATATATATATTACA the “gcPBM binding intensity (ln)” value was 11.3 ± 0.19.
With “TTTTCTTAAAAAATCAAACACACATATATATATACA [CACACA_site2297]” the “gcPBM binding intensity (ln)” value was 7.6 ± 0.51.
ACATATAATAAAATAGTGCATTGTTAGTTTTATATA was tested, and the “gcPBM binding intensity (ln)” value was 10.4 ± 0.42.
For AATATTCAATATAAAGTGCATTATTGTGGACCTAAT, the “gcPBM binding intensity (ln)” value was 11.3 ± 0.65.
For “AAAATATAATATAATGCACACATAAAAAAAAAAAAA [CACACA_site7989]”, the “gcPBM binding intensity (ln)” value was 11.1 ± 0.49.
In the case of “TATATGTTTTATAGTACACACATAAATGGACATACT [CACACA_site2191]”, the “gcPBM binding intensity (ln)” value is reported as 7.83 ± 0.33.
In the case of “TTATAAAAAAAAAAAAAAAAGAAAATGAATTCACGA [CACACA_negctrl_site1248]”, the “gcPBM binding intensity (ln)” value is reported as 8.19 ± 0.3.
For “ATTATGCACGGACACACACACACACCCCTAAAAAAT [CACACA_site5426]”, the “gcPBM binding intensity (ln)” value was 10.4 ± 0.49.
With “AAACAAAAAATATATACACACTAAACATAAAAAAAA [CACACA_site4185]” the “gcPBM binding intensity (ln)” value was 7.81 ± 0.65.
In the case of “TACTGCCTTCCATACCCACACACTTCCCATATATTT [CACACA_site2705]”, the “gcPBM binding intensity (ln)” value is reported as 8.44 ± 0.69.
With “CTATATTTTTAAAAATGTACTTTATAATAAAATACT [XGTACX_site3593]” the “gcPBM binding intensity (ln)” value was 7.83 ± 0.32.
In the case of “AAAGAAATAAGGTGCACACATATACATATATATATA [CACACA_site429]”, the “gcPBM binding intensity (ln)” value is reported as 10.3 ± 0.29.
For ATAAATAAAACAACAGTGCAATAAAATTAGTTGAGG, the “gcPBM binding intensity (ln)” value was 10.9 ± 0.25.
For “AAACAAAAAAGTAAGAAAAGGGATGATTGGATCCAA [CACACA_negctrl_site1230]”, the “gcPBM binding intensity (ln)” value was 7.35 ± 0.78.
With “AAATATTATAGCACCACACACTTATTTTATTTATAT [CACACA_site7133]” the “gcPBM binding intensity (ln)” value was 10.8 ± 0.55.
With TTTTTTTTTTTTTTGGTGCGTTTATATATAAATATA the “gcPBM binding intensity (ln)” value was 10.4 ± 0.86.
For “TGTATAATATTTGGTGCACACAAATTAACAACTGTT [CACACA_site9245]”, the “gcPBM binding intensity (ln)” value was 11.1 ± 0.54.
For ATATTTTATATAATAGTGCAAATAATATTAAATAAT, the “gcPBM binding intensity (ln)” value was 10.8 ± 0.37.
In the case of “AAAAATAGAATAAATACACACCCGTGTAACGGATTT [CACACA_site3372]”, the “gcPBM binding intensity (ln)” value is reported as 7.29 ± 0.93.
For “AATATGAAATATATTACACACATTTATATGTTGAAA [CACACA_site1427]”, the “gcPBM binding intensity (ln)” value was 7.59 ± 0.39.
For CATGAATATTTTAATGTGCACATTTATCATTATATG, the “gcPBM binding intensity (ln)” value was 9.5 ± 0.21.
“TACAAACACCCATATACACACAAAAAAAAAATAAAA [CACACA_site5421]” was tested, and the “gcPBM binding intensity (ln)” value was 7.78 ± 0.31.
“TTTTTCCTATTTTTAGTGCACATATAAATAAATAAA [GTGCAC_site9821]” was tested, and the “gcPBM binding intensity (ln)” value was 11.6 ± 0.23.
“CACATACACATACAAACACACATTATGTATATATAT [CACACA_site1599]” was tested, and the “gcPBM binding intensity (ln)” value was 8.16 ± 0.84.
“TAAAATATTATCTACGCACACATTAAAATAAAAAAA [CACACA_site3709]” was tested, and the “gcPBM binding intensity (ln)” value was 8.32 ± 0.2.
